Gal4-VP16 FLuc – inhibits Gal4-VP16 luciferase reporter, ROR gamma counter-screen; AID 2546; Potency, µM (top dose mostly 53.6 µM), inactives show top-dose activity, negative = inhibition, hits mostly inhibitors; hit rate 3.5% among 310,000; Drosophila S2 Gal4-VP16 UAS-luciferase, luminescence, 20 h;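 also: Gal4-VP16 expression switched on by copper sulfate through the metallothionein promoter; potency is read from the fitted curve at half-maximal effect; % is scaled to controls: 0 for no effect and ±100 for the full control effect; nearly all actives have a fitted effect of over 50% in size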
RORgamma inh – ROR gamma (mouse) transcription inhibition | P51450 | Drosophila S2 Gal4-RORgamma UAS-luciferase reporter, 20 h | Potency, µM (doses to about 53.6 µM), inactives show at the highest dose activity change, negative = inhibition, hits mostly inhibitors | hit rate 5.4% among 310,000; also: potency is read from the fitted curve at half-maximal effect; % is scaled to controls: 0 for no effect and ±100 for the full control effect; nearly all actives have a fitted effect of over 60% in size
Target sequence (P51450 whole entry, looked up, the tested form may be a part): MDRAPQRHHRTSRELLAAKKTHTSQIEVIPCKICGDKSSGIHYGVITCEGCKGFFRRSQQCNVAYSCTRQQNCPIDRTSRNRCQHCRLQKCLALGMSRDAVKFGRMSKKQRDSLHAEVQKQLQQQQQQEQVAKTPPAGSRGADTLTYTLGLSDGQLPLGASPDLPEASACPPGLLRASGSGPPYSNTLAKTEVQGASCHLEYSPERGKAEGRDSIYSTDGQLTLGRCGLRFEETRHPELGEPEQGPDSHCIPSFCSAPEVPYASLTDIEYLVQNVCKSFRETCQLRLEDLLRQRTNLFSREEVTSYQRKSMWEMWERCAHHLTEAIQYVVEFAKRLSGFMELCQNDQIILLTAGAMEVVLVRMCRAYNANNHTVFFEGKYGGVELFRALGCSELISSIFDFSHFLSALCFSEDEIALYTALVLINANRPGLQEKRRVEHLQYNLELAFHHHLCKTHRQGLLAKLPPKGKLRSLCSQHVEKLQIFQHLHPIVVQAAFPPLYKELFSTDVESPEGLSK
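Schneider cells (Drosophila), stable Gal4 DBD–ROR gamma + UAS-luc; 1 hr cmpd preincubation; Cu2+ induction 700 uM final; 20 hr ambient; luminescence.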
MCF10A rerep – DNA re-replication induction in MCF 10a cells; AID 624296; MCF 10A DNA re-replication, Hoechst nuclear intensity, 48 h; hit rate 2.9% among 350,000; Potency, µM (series often up to 46.1 µM), for the others: at the top dose activity, positive = re-replication, actives largely listed as activators; also: potency is read from the fitted curve at half-maximal effect; % of control where 0% means no effect; nearly all actives have a fitted effect of over 50% in size
Chronic BCR inh – blocks chronic active B-cell receptor signaling; hit rate 0.05% among 340,000; Potency, µM (titrated, usually from 46.1 µM), inactives show at the highest dose activity change, negative = inhibition, usual class: inhibitors; ABC-DLBCL IkBa-CBG/CBR reporter, luminescence ratio, 4 h; active = well fitted inhibition curve with a large enough effect in the signal ratio, with a control signal flat, not every such curve was filed as active; inconclusive = small, poorly fitted or top-dose-only effect, or effect the other way, or a change in a side signal; the % refers to the signal ratio;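 also: potency is read from the fitted curve at half-maximal effect; plate controls were basal doxycycline-induced cells for no effect and cells given 10 µM MG132 for full effect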
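Compounds up to 46 uM were incubated four hours with TMD8 cells whose green CBG68 luciferase is fused to IkappaBalpha; red CBR luminescence normalised the signal, and concentration-effect curves were fitted to fusion, red and ratio data.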
Giardia killer – kills Giardia lamblia. Giardia lamblia trophozoite viability. activity change, % at 7.66 µM, hits read low. hit rate 0.15% among 340,000; in the data active = activity change below about -80%; inconclusive = between about -30% and that limit;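 also: parasites exposed to compound for two days anaerobically before the ATP read; % is scaled to controls: 0 for no effect and ±100 for the full control effect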
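Compounds were tested on trophozoites seeded at 100 cells/well and held 48 hrs at 37 deg C anaerobically. An ATP-based luminescent kit measured the remaining live cells.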
SW480 rerep – induces DNA re-replication in SW480 colon adenocarcinoma cells | SW480 DNA re-replication, Hoechst DNA content imaging, 48 h | Potency, µM (doses to about 46.1 µM), inactives show at the top dose re-replication activation, usual class: activators | hit rate 1.8% among 340,000; also: potency is read from the fitted curve at half-maximal effect; % of control where 0% means no effect; nearly all actives have a fitted effect of over 55% in size
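DNA re-replication was detected as more nuclei of elevated Hoechst intensity after 48 hr exposure to compound (23 nL pinned per well of 250 cells).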
* hit, by the source's call; ? = inconclusive; / = no result shown; [ ] = remark or other dose. Rows were chosen to be rich in hits. Some 8.3% of all compounds tested hit in one or more screens of this group. Unless noted, calls follow the shape of the dose curve; as a rule, active = well fitted curve in the direction sought with a large enough effect; inconclusive = small, poorly fitted or top-dose-only effect, or another doubt; inactive = no such curve, though single readings can be large; an effect the other way counts as inactive or inconclusive.

SMILES | Gal4-VP16 FLuc | RORgamma inh | MCF10A rerep | Chronic BCR inh | Giardia killer | SW480 rerep
O=C(COC(=O)C(c1ccccc1)c1ccccc1)NCc1ccco1 | 18µM* | ? | 2% | ? | 4 | -2%
C=C1CC2(CC(c3ccccc3)OC(c3ccccc3)C2)OC1=O (centres undefined) | / | / | 12µM* | / | 8 | ?
CC#CC(=O)NCC1(N(C)Cc2ccccc2)Cc2ccccc2C1 | 8% | 13% | 17% | -1% | -10 | 1%
O=c1c2sccc2[nH]c(=S)n1-c1ccccc1 | 3.5µM* | ? | -3% | 4% | 12 | -5%
C/C(=N\NC(=S)Nc1cccc(C)c1)c1cc2ccccc2o1 | ? | 2.5µM* | 14µM* | 0% | -20 | 13%
Cc1cc(C(=O)N2CCN(S(=O)(=O)c3ccccc3C#N)CC2)c(C)o1 | / | / | 1% | -2% | -4 | -4%
Cc1ccc(S(=O)(=O)NC(=O)O[C@@H]2C(=O)c3cc(Br)ccc3O[C@H]2c2ccc3c(c2)OCO3)cc1 | 4% | -7% | / | / | / | /
Cn1cnc(S(=O)(=O)Nc2ccc(OC(F)F)cc2)c1 | -5% | 1% | -3% | 2% | 5 | 5%
C/C(=N\NC(=O)C(=O)Nc1cccc(Cl)c1C)c1ccncc1 | 5% | 6% | -1% | -4% | 3 | -5%
CC(=O)N(C)c1ccc(N=Nc2c(C)[nH]n(-c3ccccc3)c2=O)cc1 | ? | 20µM* | -8% | 9% | -8 | 9%
O=C(CN1C(=O)NC(Cc2c[nH]c3ccccc23)C1=O)NC1CCCCC1 (centres undefined) | / | / | 1% | -2% | 5 | -8%
CCCn1c(=N)c(C(=O)NC2CCCC2)cc2c(=O)n3cccc(C)c3nc21 | -14% | ? | 2.9µM* | 8% | 49 | 6.5µM*
O=S1(=O)c2ccc(Br)cc2N2CC[C@H](C2)N1Cc1ccc(Cl)cc1 | / | / | 3.3µM* | / | 5 | 6.5µM*
COc1ccc(/C=C/C(=O)NC2CCS(=O)(=O)C2)cc1 (centres undefined) | / | / | 0% | ? | 4 | -1%
O=C(Nc1nccs1)c1ccc(Br)c(S(=O)(=O)N2CCOCC2)c1 | ? | 13µM* | -37% | 26% | -14 | -22%
CC(OC(=O)C1CC1C)C(=O)Nc1ncc(Cl)cc1Cl (centres undefined) | / | / | ? | -21% | 27 | -328%
O=S(=O)(Nc1ccc(Cl)cn1)c1ccccc1 | -1% | -8% | -35% | 3% | 2 | 8%
CCOc1cc(CNc2ccc(N(C)C)cc2)cc(Br)c1OCC(=O)NC(C)(C)C | -12% | 10µM* | ? | 0% | -2 | ?
O=C1c2ccccc2C(=O)N1CC(O)COc1ccc(Br)cc1 (centres undefined) | 18% | ? | -1% | 0% | 36 | -11%
CCN(CC)C(=O)[C@H]1CC(CC(=O)NCC23CC4CC(CC(C4)C2)C3)C(=O)N2CCc3c([nH]c4ccccc34)[C@]12C (some centres undefined) | / | / | ? | 4% | -7 | 23µM*
C=CCN1C(=O)/C(=C/c2ccc(OCC(=O)O)cc2)S/C1=N/c1nccs1 | -1% | 6% | ? | 4% | 12 | 1%
CN(C)c1ccc(C(=O)c2ccc(N(C)C)c3ccccc23)cc1 | ? | ? | 0.21µM* | ? | -9 | 0.41µM*
COc1ccc(CCNC(=O)Cc2ccc([N+](=O)[O-])cc2)cc1OC | -2% | ? | -2% | 0% | 24 | -8%
COc1ccc(CCn2c(C)ccc2C)cc1OC | 0% | ? | / | -5% | / | /
O=c1oc2cc(O)ccc2cc1-c1nc2c(s1)CCc1ccccc1-2 | -21% | -6% | ? | ? | 12 | 3.7µM*
SMILES | Gal4-VP16 FLuc | RORgamma inh | MCF10A rerep | Chronic BCR inh | Giardia killer | SW480 rerep
CCn1c(SC(=O)NC2CCCCC2)nnc1-c1cccs1 | ? | 7.9µM* | 4% | -6% | -1 | -1%
Cc1ccc(S(=O)(=O)N2CCN(C(=O)COC(=O)C3CCC3)CC2)cc1 | / | / | -1% | 4% | -23 | 6.5µM*
Cc1cc(C(=O)Nc2nc(-c3ccccn3)cs2)ccc1[N+](=O)[O-] | 2.8µM* | 1.1µM* | ? | -12% | -16 | ?
COc1cc(OC)cc(-c2nnc(Nc3nc4c(F)cccc4s3)o2)c1 | 1.6µM* | 0.71µM* | 2% | -3% | 19 | -10%
OCCNC(=S)NC1CCCCC1 | 8% | 8% | -1% | -11% | -3 | -6%
N#CC1=C(N)OC2=C(CC/C2=C\c2ccccc2Cl)C1c1ccccc1Cl (centres undefined) | ? | -39% | ? | ? | 10 | ?
CC(=O)NCCC1CCN(c2nc3nonc3nc2N(C)Cc2ccccc2)CC1 | 3% | -18% | 3% | 10% | -12 | -4%
O=C1c2ccccc2C(=O)c2c([N+](=O)[O-])ccc(O)c21 | 6% | -28% | 0% | 21% | ? | -3%
CCCCSc1nc(C)cc(NC(=S)Nc2ccc(OC)cc2)n1 | 3.5µM* | 1.3µM* | ? | -4% | -1 | 15%
CCC1(c2ccc(Cl)cc2)NC(=S)N(c2ccc(C)cc2)N1 (centres undefined) | 1% | 1.8µM* | ? | ? | -7 | -1%
Fc1ccc2c(c1)c1n[nH]c(=S)nc1n2CCc1ccccc1 | 2.8µM* | 1.4µM* | 0% | 2% | -1 | ?
C=C(C)CNC(=S)Nc1sc2c(c1C(=O)OCC)CC(C)(C)OC2 | 1.4µM* | 1.4µM* | 6% | 1% | 14 | -7%
Cc1ccc(C(=O)c2cc([N+](=O)[O-])ccc2N2CCCCC2)cc1C | -11% | -8%[10 µM] | ? | ? | 8 | 1.8µM*
COCCCNC(=S)NC1CCCCC1 | ? | 11µM* | -3% | -3% | -6 | -1%
CCOc1ccc2nc(NCCCNS(=O)(=O)c3ccc(F)cc3)c(C#N)cc2c1 | / | / | 2.1µM* | / | 0 | ?
Cc1ccc(NC(=S)N(CCN(C)C)Cc2cc3cccc(C)c3[nH]c2=O)cc1 | -3% | -32% | ? | 0% | 10 | 21µM*
N/C(=N\OC(=O)c1ccccc1Cl)c1ccccn1 | 14µM* | 6.3µM* | -20% | ? | -25 | 0%
COc1ccc(Cl)cc1NC(=S)Nc1ccc(Cl)cn1 | ? | 1.3µM* | -4% | -4% | -18 | -22%
COc1ccc(C(O)(CCC(C)C)C(CN2CCOCC2)c2ccc(Cl)cc2)cc1 (centres undefined) | -3% | 19% | ? | 6% | -24 | ?
Cc1ccc(CCC(=O)Nc2ccc(Cl)cc2)o1 | 9% | -27%[1.91 µM] | -4% | 0% | -15 | 0%
COc1ccc(C(=O)O)cc1S(=O)(=O)Nc1ccc2cn[nH]c2c1 | / | / | -1% | -2% | -5 | 0%
CCN(CC)CCCNC(=O)C1CCC(CNS(=O)(=O)c2c(C)cc(C)cc2C)CC1 (centres undefined) | 2% | 14% | 21µM* | 0% | 19 | -7%
CCOc1ccc(NC(=S)Nc2cccc3cnccc23)cc1 | ? | 18µM* | 0% | -5% | -4 | -7%
Cc1c(C(=O)N2CCCCC2C)sc2nc3n(c(=O)c12)CCC3 (centres undefined) | -2% | -5% | 4% | -4% | 11 | -7%
CN(C)CCCN(C(=O)c1ccc([N+](=O)[O-])o1)c1nc2cc3c(cc2s1)OCO3 | ? | 13µM* | 4% | -19% | ? | 12µM*
